# Source: PubChem BioAssay (NCATS)
# Results filed as inconclusive are left out. Entries that show only a call come without a potency. Active and inactive are the calls of the source. Calls come from the whole dose curve; as a rule, active = well fitted inhibition curve with a large enough effect; inconclusive = small, poorly fitted or top-dose-only effect; inactive = flat fitted curve, though single readings scatter.
# System: MKL-1
# Test: qHTS assay to identify novel small-molecules to repurpose for Merkel cell carcinoma treatment (AID 1296009); note: nearly all actives have a fitted effect of over 60% in size
# Details: MCC and control cell lines, CellTiter-Glo viability, 72 h; series mostly up to 46 µM
# In short: (§1)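 Viability readout: ATP luminescence (CellTiter-Glo) after 72 hr drug exposure at 37 degree celsius. Dose-response format was 8 points for NPC and 11 points for MIPE; data normalized to in-plate controls.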
# Potency is the fitted concentration of half-maximal effect.
Compound,Potency,"activity change, negative = cytotoxicity"
CN1N=C(N)c2cn([C@@H]3O[C@H](COP(=O)(O)O)[C@@H](O)[C@@H]3O)c3ncnc1c23,5.9 µM (active),
CON(C)C(=O)N1N=C(c2cc(F)ccc2F)S[C@]1(CCCN)c1ccccc1,inactive,
CCC[C@H](N[C@@H](C)C(=O)N1[C@@H]2CCCC[C@H]2C[C@H]1C(=O)O)C(=O)OCC,inactive,
O=[N+]([O-])c1ccc(Nc2ccccc2-c2ccccc2)c2nonc12,inactive,
CN[C@H]1[C@@H](O[C@@H]2[C@H](O[C@@H]3[C@@H](O)[C@@H](O)[C@@H](N=C(N)N)[C@@H](O)[C@@H]3N=C(N)N)O[C@H](C)[C@@]2(O)C=O)O[C@@H](CO)[C@@H](O)[C@H]1O,,0.557% [at 9.22 µM] (inactive)
CC=C(C(=CC)c1ccc(O)cc1)c1ccc(O)cc1,inactive,
CCC(=C(c1ccc(O)cc1)c1ccc(OCCNC)cc1)c1ccccc1,inactive,
CN1CC(=O)N2C(Cc3c([nH]c4ccccc34)[C@H]2c2ccc3c(c2)OCO3)C1=O (stereo partly specified),inactive,
C[C@H]1[C@H](O)O[C@@H]2O[C@@]3(C)CC[C@@H]4[C@H](C)CC[C@@H]1[C@@]24OO3,16.6 µM (active),
CC(C)(CO)[C@@H](O)C(=O)NCCC(=O)O,inactive,
NC(=O)c1nnn(Cc2cc(Cl)c(C(=O)c3ccc(Cl)cc3)c(Cl)c2)c1N,inactive,
CC(C)[C@H](O)C(=O)N[C@@H](C)C(=O)N[C@@H]1C(=O)N(C)CCc2ccccc21,inactive,
NCC1CCC(C(=O)O)CC1 (stereo unspecified),inactive,
Cn1c(=O)c(Oc2ccc(F)cc2F)cc2cnc(NC3CCOCC3)nc21,inactive,
CC(C)=CCCC(C)=CCCC(C)=CCCC(C)=CCCC(C)=CCCC(C)=CCCC(C)=CCCC(C)=CCCC(C)=CCO,inactive,
C=C[C@@H]1CN2CCC1C[C@@H]2C(O)c1ccnc2ccc(OC)cc12 (stereo partly specified),inactive,
COc1cc(Cl)cn2c(-c3cccc(NC4CNC4)n3)cnc12,inactive,
CCCCCCCCCCCCCC(=O)N[C@H](CO)[C@H](O)c1ccc([N+](=O)[O-])cc1,inactive,
CC(C)c1onc(-c2c(Cl)cccc2Cl)c1COc1ccc(C=Cc2cccc(C(=O)O)c2)c(Cl)c1,inactive,

Compound,Potency,"activity change, negative = cytotoxicity"
C[C@@H]1CC=CC=CC=CC=C[C@@H](O[C@@H]2O[C@H](C)[C@@H](O)[C@H](N)[C@H]2O)C[C@@H]2O[C@](O)(C[C@@H](O)C[C@@H]3O[C@@H]3C=CC(=O)O1)C[C@H](O)[C@@H]2C(=O)O,inactive,
O=C(O)C1=NC(C(=O)O)CC(C=CN2c3cc(O)c(OC4OC(CO)C(O)C(O)C4O)cc3CC2C(=O)O)=C1 (stereo unspecified),inactive,
CN1CCC[C@H]1CCO[C@](C)(c1ccccc1)c1ccc(Cl)cc1,inactive,
COc1cc(F)c(C(C)C)cc1-c1ccc(C(F)(F)F)cc1CN1C(=O)O[C@H](c2cc(C(F)(F)F)cc(C(F)(F)F)c2)[C@@H]1C,inactive,
CCCCCOC(=O)Nc1nc(=O)n([C@@H]2O[C@H](C)[C@@H](O)C2O)cc1F (stereo partly specified),inactive,
O=C1CN2Cc3c(ccc(Cl)c3Cl)N=C2N1,inactive,
CC1(C)OC2CC3C4CC(F)C5=CC(=O)C=CC5(C)C4C(O)CC3(C)[C@]2(C(=O)CO)O1 (stereo partly specified),inactive,
CCOC(=O)c1c(CSc2ccccc2)n(C)c2cc(Br)c(O)c(CN(C)C)c12,inactive,
OCCn1cc(-c2ccc3c(c2)CCC3=NO)c(-c2ccncc2)n1,inactive,
COc1ccc(C=CC(=O)Nc2ccccc2C(=O)O)cc1OC,inactive,
CC(C)CN(C[C@H](O)[C@H](Cc1ccccc1)NC(=O)O[C@H]1CCOC1)S(=O)(=O)c1ccc(N)cc1,inactive,
CC1CNc2c(cccc2S(=O)(=O)N[C@@H](CCCN=C(N)N)C(=O)N2CC[C@@H](C)C[C@@H]2C(=O)O)C1 (stereo partly specified),16.6 µM (active),
Nc1ncnc2c1ncn2[C@@H]1O[C@H](CO)[C@@H](O)[C@@H]1O,14.8 µM (active),
CC[C@H](C=C[C@@H](C)[C@H]1CC[C@H]2[C@@H]3CC=C4C[C@@H](O)CC[C@]4(C)[C@@H]3CC[C@]12C)C(C)C,inactive,
COc1ccc2ccc(=O)oc2c1CC=C(C)C,10.5 µM (active),
Cn1cc(-c2ccc3nnc(Sc4ccc5ncccc5c4)n3n2)cn1,inactive,
N#CC(=C1Nc2ccccc2S1)c1ccnc(OCc2ccc(CN3CCOCC3)cc2)n1,0.118 µM (active),
CCCCC(C=O)NC(=O)C(CC(C)C)NC(=O)OCc1ccccc1 (stereo unspecified),inactive,
Cc1cc(CS(=O)(=O)c2ccccc2)cc(OCc2ccc(CN3CCC[C@H]3CO)cc2)c1,inactive,

# System: MKL-2
# Test: as above
# Details: MCC and control cell lines, CellTiter-Glo viability, 72 h; series mostly up to 46 µM
# In short: as §1
Compound,Potency,"activity change, negative = cytotoxicity"
CN1N=C(N)c2cn([C@@H]3O[C@H](COP(=O)(O)O)[C@@H](O)[C@@H]3O)c3ncnc1c23,5.9 µM (active),
CON(C)C(=O)N1N=C(c2cc(F)ccc2F)S[C@]1(CCCN)c1ccccc1,inactive,
CCC[C@H](N[C@@H](C)C(=O)N1[C@@H]2CCCC[C@H]2C[C@H]1C(=O)O)C(=O)OCC,inactive,
O=[N+]([O-])c1ccc(Nc2ccccc2-c2ccccc2)c2nonc12,inactive,
CN[C@H]1[C@@H](O[C@@H]2[C@H](O[C@@H]3[C@@H](O)[C@@H](O)[C@@H](N=C(N)N)[C@@H](O)[C@@H]3N=C(N)N)O[C@H](C)[C@@]2(O)C=O)O[C@@H](CO)[C@@H](O)[C@H]1O,,13.1% [at 9.22 µM] (inactive)
CC=C(C(=CC)c1ccc(O)cc1)c1ccc(O)cc1,inactive,
CCC(=C(c1ccc(O)cc1)c1ccc(OCCNC)cc1)c1ccccc1,inactive,
CN1CC(=O)N2C(Cc3c([nH]c4ccccc34)[C@H]2c2ccc3c(c2)OCO3)C1=O (stereo partly specified),inactive,
C[C@H]1[C@H](O)O[C@@H]2O[C@@]3(C)CC[C@@H]4[C@H](C)CC[C@@H]1[C@@]24OO3,10.5 µM (active),
CC(C)(CO)[C@@H](O)C(=O)NCCC(=O)O,inactive,
NC(=O)c1nnn(Cc2cc(Cl)c(C(=O)c3ccc(Cl)cc3)c(Cl)c2)c1N,inactive,
CC(C)[C@H](O)C(=O)N[C@@H](C)C(=O)N[C@@H]1C(=O)N(C)CCc2ccccc21,inactive,
NCC1CCC(C(=O)O)CC1 (stereo unspecified),inactive,
Cn1c(=O)c(Oc2ccc(F)cc2F)cc2cnc(NC3CCOCC3)nc21,inactive,
CC(C)=CCCC(C)=CCCC(C)=CCCC(C)=CCCC(C)=CCCC(C)=CCCC(C)=CCCC(C)=CCCC(C)=CCO,inactive,
C=C[C@@H]1CN2CCC1C[C@@H]2C(O)c1ccnc2ccc(OC)cc12 (stereo partly specified),inactive,
COc1cc(Cl)cn2c(-c3cccc(NC4CNC4)n3)cnc12,inactive,
CCCCCCCCCCCCCC(=O)N[C@H](CO)[C@H](O)c1ccc([N+](=O)[O-])cc1,inactive,
CC(C)c1onc(-c2c(Cl)cccc2Cl)c1COc1ccc(C=Cc2cccc(C(=O)O)c2)c(Cl)c1,inactive,

Compound,Potency,"activity change, negative = cytotoxicity"
C[C@@H]1CC=CC=CC=CC=C[C@@H](O[C@@H]2O[C@H](C)[C@@H](O)[C@H](N)[C@H]2O)C[C@@H]2O[C@](O)(C[C@@H](O)C[C@@H]3O[C@@H]3C=CC(=O)O1)C[C@H](O)[C@@H]2C(=O)O,inactive,
O=C(O)C1=NC(C(=O)O)CC(C=CN2c3cc(O)c(OC4OC(CO)C(O)C(O)C4O)cc3CC2C(=O)O)=C1 (stereo unspecified),inactive,
CN1CCC[C@H]1CCO[C@](C)(c1ccccc1)c1ccc(Cl)cc1,inactive,
COc1cc(F)c(C(C)C)cc1-c1ccc(C(F)(F)F)cc1CN1C(=O)O[C@H](c2cc(C(F)(F)F)cc(C(F)(F)F)c2)[C@@H]1C,inactive,
CCCCCOC(=O)Nc1nc(=O)n([C@@H]2O[C@H](C)[C@@H](O)C2O)cc1F (stereo partly specified),inactive,
O=C1CN2Cc3c(ccc(Cl)c3Cl)N=C2N1,inactive,
CC1(C)OC2CC3C4CC(F)C5=CC(=O)C=CC5(C)C4C(O)CC3(C)[C@]2(C(=O)CO)O1 (stereo partly specified),inactive,
CCOC(=O)c1c(CSc2ccccc2)n(C)c2cc(Br)c(O)c(CN(C)C)c12,inactive,
OCCn1cc(-c2ccc3c(c2)CCC3=NO)c(-c2ccncc2)n1,inactive,
COc1ccc(C=CC(=O)Nc2ccccc2C(=O)O)cc1OC,inactive,
CC(C)CN(C[C@H](O)[C@H](Cc1ccccc1)NC(=O)O[C@H]1CCOC1)S(=O)(=O)c1ccc(N)cc1,inactive,
CC1CNc2c(cccc2S(=O)(=O)N[C@@H](CCCN=C(N)N)C(=O)N2CC[C@@H](C)C[C@@H]2C(=O)O)C1 (stereo partly specified),3.72 µM (active),
Nc1ncnc2c1ncn2[C@@H]1O[C@H](CO)[C@@H](O)[C@@H]1O,1.66 µM (active),
CC[C@H](C=C[C@@H](C)[C@H]1CC[C@H]2[C@@H]3CC=C4C[C@@H](O)CC[C@]4(C)[C@@H]3CC[C@]12C)C(C)C,inactive,
COc1ccc2ccc(=O)oc2c1CC=C(C)C,11.8 µM (active),
Cn1cc(-c2ccc3nnc(Sc4ccc5ncccc5c4)n3n2)cn1,inactive,
N#CC(=C1Nc2ccccc2S1)c1ccnc(OCc2ccc(CN3CCOCC3)cc2)n1,0.132 µM (active),
CCCCC(C=O)NC(=O)C(CC(C)C)NC(=O)OCc1ccccc1 (stereo unspecified),inactive,
Cc1cc(CS(=O)(=O)c2ccccc2)cc(OCc2ccc(CN3CCC[C@H]3CO)cc2)c1,inactive,
